What all share (assay): qHTS profiling for inhibitors of Plasmodium falciparum proliferation (AID 504749); further: nearly all actives have a fitted effect of over 60% in size
Holding throughout (conditions): P. falciparum in erythrocytes, SYBR Green DNA, 72 h; series mostly up to 28.7 µM

One experiment relates to CP185. A digest of the protocol:
(§1)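 Infected RBCs, 0.3% parasitemia/2.5% Hct final; cpd 72 h, 37 C, 5% CO2; lysis buffer with saponin/triton/SYBR Green I, o/n RT dark; FI 485/535; norm. to artemisinin (0.29 uM) and DMSO.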

A further experiment relates to CP191. In a few lines: as §1
Another experiment relates to CP201. In a few lines:
as §1

In the next experiment the test system is CP203. A digest of the protocol:
as §1

The test system of the next experiment is CP192. In a few lines:
as §1

The subject of a further experiment is CP194. In a few lines: as §1
Another experiment deals with CP211. In a few lines:
as §1

For the next experiment, the system named is CP215. A digest of the protocol: as §1
Another experiment relates to C2A. A digest of the protocol:
as §1

The subject of another experiment is CP217. In a few lines:
as §1

Each structure is given as a SMILES string. Inconclusive results are not listed. Active and inactive are the calls of the source. The call rests on the fitted dose curve; in most records, active means well fitted inhibition curve with a large enough effect; inconclusive means small, poorly fitted or top-dose-only effect; inactive means flat fitted curve, though single readings scatter.
Potency means the concentration at half of the fitted maximal effect.

With `Oc1ccc(O)cc1`, the Potency entry with CP185, with CP191 and in the experiment on CP201 was “inactive” in each case.

As to `CNCCC=C1c2ccccc2CCc2ccccc21`, in the experiment with CP203, the Potency was 7.57 µM (active).

Regarding `c1ccc(CNCCNCc2ccccc2)cc1`, the Potency result in the experiment with CP191, in the experiment on CP192 and with CP201 was “inactive” throughout.

Regarding `CN(C)CC/C=C1\c2ccccc2Sc2ccc(Cl)cc21`, the Potency entry with CP192 and in the experiment with CP201 was “inactive” throughout.

For the compound `CN=C(NC#N)Nc1ccc(C2=NNC(=O)CC2C)cc1` (configuration not stated), the Potency result with CP192, with CP194, in the experiment with CP201, with CP211 and with CP215 was “inactive” in each case.

For the compound `CCN(CCCc1ccccc1)CCCc1ccccc1`, the Potency result in the experiment with C2A, in the experiment with CP191, in the experiment on CP192, with CP201 and in the experiment on CP217 was “inactive” each time.

Turning to `COc1cc2c(cc1OC)C(=O)C(CC1CCN(Cc3ccccc3)CC1)C2` (configuration not stated), the Potency in the experiment with CP191 was 8.91 µM (active). Also, the Potency result in the experiment with CP192, in the experiment on CP194, with CP201, in the experiment on CP203, in the experiment on CP211 and in the experiment on CP215 was “inactive” throughout.

In the case of `CN(C)CCOc1ccccc1Cc1ccccc1`, the Potency entry in the experiment on CP192 and in the experiment with CP201 was “inactive” each time.

`C[C@@H]1CN(CCCn2c3ccccc3c3ccccc32)C[C@H](C)N1`: the values for the Potency with C2A and in the experiment on CP191 were 11.2 µM (active) and 7.08 µM (active), respectively. In the experiment with CP192, the Potency entry is “inactive”.

For the compound `CCN(CC)CCOc1ccc(C(O)(Cc2ccc(Cl)cc2)c2ccc(C)cc2)cc1` (configuration not stated), the Potency in the experiment with CP215 was 13.5 µM (active).

Regarding `CC(C)=CCC1C(=O)N(c2ccccc2)N(c2ccccc2)C1=O`, the Potency entry with C2A and in the experiment on CP201 was “inactive” throughout. The Potency with CP215 is 13.5 µM (active).

As for `CCCCCCCCCCOCC(O)CN` (configuration not stated), the Potency result in the experiment with C2A, with CP191, in the experiment on CP201 and in the experiment on CP215 was “inactive” each time.

On to `CO/N=C1\CN(c2nc3c(cc2F)c(=O)c(C(=O)O)cn3C2CC2)CC1CN` (configuration not stated), for which the Potency in the experiment with CP191 was 8.91 µM (active).

`CC(C)NC[C@@H](O)COc1cccc2ccccc12`: the Potency result in the experiment with C2A, in the experiment on CP192, in the experiment on CP201 and with CP211 was “inactive” each time. The Potency with CP203 was 10.7 µM (active).

Turning to `O=C1[C@H]2CCCC[C@H]2C(=O)N1CCCCN1CCN(c2nsc3ccccc23)CC1`, the Potency result in the experiment on CP185, in the experiment on CP192, with CP194, in the experiment with CP201, with CP203 and in the experiment with CP211 was “inactive” each time. In addition, the Potency entry in the experiment on CP215 and with CP217 was “inactive” each time.

Consider `CCOC(=O)COc1ccc2c(C)c(CCN(CC)CC)c(=O)oc2c1Cl`, for which the Potency result with CP185, in the experiment on CP192, in the experiment with CP194, in the experiment on CP201, with CP211 and with CP215 was “inactive” in each case. The Potency entry in the experiment with CP217 is “inactive”.

Consider `O=C1OCCN1/N=C/c1ccc([N+](=O)[O-])o1`, for which the Potency result in the experiment with C2A, in the experiment with CP192 and in the experiment with CP194 was “inactive” throughout.

As to `CCN(CC)CCNC(=O)COc1ccc(Cl)cc1`, the Potency entry in the experiment with C2A, with CP191, in the experiment with CP192, with CP201, in the experiment on CP203 and in the experiment with CP211 was “inactive” in each case. For the same compound, in the experiment with CP215, the Potency result is “inactive”.

As for `O=C(CCCN1CCC(O)(c2ccc(Br)cc2)CC1)c1ccc(F)cc1`, the Potency result in the experiment with CP201 and with CP211 was “inactive” in each case.

In the case of `c1ccc(-c2ccc(C(c3ccccc3)n3ccnc3)cc2)cc1` (configuration not stated), the Potency was 10 µM (active) in the experiment with CP185; 11.2 µM (active) in the experiment with CP191; 10.7 µM (active) in the experiment with CP192; 15.1 µM (active) with CP203; 19 µM (active) in the experiment with CP211; 15.1 µM (active) in the experiment on CP215. The Potency in the experiment with CP217 is 8.91 µM (active).

As for `CN1CCN(CCCN2c3ccccc3Sc3ccc(S(=O)(=O)N(C)C)cc32)CC1`, the Potency entry in the experiment with CP185, in the experiment on CP192, in the experiment with CP194, with CP201 and in the experiment with CP211 was “inactive” throughout. Further, the Potency in the experiment with CP191 and in the experiment on CP217 was 3.98 µM (active) each time.

`COC(=O)[C@H]1[C@H]2C[C@H]3c4[nH]c5ccccc5c4CCN3C[C@H]2CC[C@@H]1O`: the Potency entry with CP192, in the experiment on CP194, with CP201, with CP203, in the experiment with CP211 and in the experiment on CP215 was “inactive” throughout.

Consider `CCCCCCCCCCCCCCCC[N+](C)(C)CCN(Cc1ccc(OC)cc1)c1ncccn1`, for which, in the experiment on CP191, the Potency is 0.794 µM (active). Further, the Potency entry with CP192, in the experiment with CP194, in the experiment on CP201, with CP211 and in the experiment on CP215 was “inactive” throughout.

Take `NC(CS)C(=O)O` (configuration not stated): the Potency result in the experiment on CP185, in the experiment with CP192, in the experiment on CP201 and in the experiment with CP211 was “inactive” each time. Moreover, the Potency in the experiment with CP191 is 10 µM (active).

`CC(=O)N/N=C/c1ccc([N+](=O)[O-])o1`: the Potency entry in the experiment on CP192, in the experiment on CP194, in the experiment with CP201 and with CP215 was “inactive” throughout.

Consider `CCOC(=O)/C=C(C)/C=C/C=C(C)/C=C/c1c(C)cc(OC)c(C)c1C`, for which the Potency entry with CP192, in the experiment with CP194, with CP201, with CP203, with CP211 and with CP215 was “inactive” in each case.

Turning to `CN(C)C(=S)SC(=S)N(C)C`, the Potency in the experiment on CP192 was 7.57 µM (active).

With `O=C(N/N=C/c1ccccc1O)c1ccncc1`, the Potency is 11.2 µM (active) in the experiment on C2A and 8.91 µM (active) in the experiment with CP217.

`CCCOC(C(=O)OC1CCN(C)CC1)(c1ccccc1)c1ccccc1`: the Potency entry in the experiment on CP192, in the experiment on CP201 and in the experiment on CP203 was “inactive” in each case.

As to `CC1=C(C(=O)OC(C)C)C(c2cccc([N+](=O)[O-])c2)C(C(=O)OC2CN(C(c3ccccc3)c3ccccc3)C2)=C(N)N1` (configuration not stated), the Potency was 10 µM (active) with CP185; 7.08 µM (active) in the experiment on CP191; 7.57 µM (active) in the experiment with CP192; 6.75 µM (active) in the experiment with CP194; 7.57 µM (active) in the experiment on CP201; 12 µM (active) in the experiment on CP203. For the same compound, the Potency with CP211 was 6.75 µM (active); with CP215, 7.57 µM (active); with CP217, 6.31 µM (active).

As for `C=C(CC)C(=O)c1ccc(OCC(=O)O)c(Cl)c1Cl`, the Potency result in the experiment with CP192, in the experiment with CP201 and in the experiment on CP217 was “inactive” throughout.

In the case of `CCCCCCCCCCCCCCNCCO`, the Potency entry in the experiment with CP192, with CP194, in the experiment on CP201, with CP203, with CP211 and in the experiment with CP217 was “inactive” throughout.

(Values after PubChem BioAssay (NCATS).)
